S16 F2sN tox = S16 Schwann cell cytotoxicity; 43,000 tested, 0.48% active; S16 Pmp22-F2sN Schwann cells viability, CellTiter-Glo, 24 h; AID 1508642; Potency, µM (titrated, usually from 57.5 µM), hits mostly cytotoxic; also: nearly all actives have a fitted effect of over 65% in size
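Rat S16 Schwann reporter line, 24 h treatment with library compounds delivered at 23 nL per well. Cell viability by CellTiter-Glo luminescence.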
p53null 39C kill = selectivity test: cytotoxicity in p53 null cells, nonpermissive temperature; Potency, µM (doses to about 46.1 µM), actives largely listed as cytotoxic; 55,000 tested, 0.97% active; H1299 p53-null (neo) cells, 39C, ATPlite viability, 24 h; also: nearly all actives have a fitted effect of over 50% in size
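Temperature-shift cytotoxicity format: compound titrations on p53-null or A138V-expressing H1299 cells held 24 hr at 39C, cell ATP then measured, AC50 from Hill model.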
PMP22 txn = PMP22 gene transcription modulation; Potency, µM (titrated, usually from 57.5 µM), actives largely listed as inhibitors; 43,000 tested, 2% active; S16 Pmp22-F2sN Schwann cells (luciferase reporters placed in the Pmp22 gene), FLuc/NLuc coincidence luminescence, 24 h; active = clear falling dose curves in both reporters; inconclusive = both reporters move, but less clearly or upward; inactive = either reporter flat; the % is the NLuc reporter signal
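Luminescent read-out of sequential FLuc and NLuc signals from a reporter embedded in the Pmp22 3' UTR of S16 Schwann cells, taken after 24 h compound exposure at 37C; compounds reducing both signals score as inhibitors of expression.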
mTORC1 inh = inhibitors of mTORC1 signaling in Tsc2-/- p53-/- MEF cells. Tsc2-/- p53-/- MEF, phospho-rpS6 immunofluorescence/PI, 24 h. Potency, µM (highest dose often 38.3 µM), actives largely listed as inhibitors. 44,000 tested, 0.78% active; also: nearly all actives have a fitted effect of over 50% in size
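Compounds act on Tsc2-/-, p53-/- fibroblasts carrying an empty vector for 24 h before fixation and dual staining for phospho-S6 and DNA (propidium iodide). Values are percentages of cells above a rapamycin-defined pS6/PI threshold.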
p53null 32C tox = selectivity test: cytotoxicity in p53 null cells, permissive temperature | Potency, µM (doses to about 46.1 µM), hits mostly cytotoxic | H1299-neo p53 null cells, ATP luminescence, 24 h, 32C | 55,000 tested, 0.62% active; also: nearly all actives have a fitted effect of over 55% in size
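AC50 values derive from Hill modelling of qHTS concentration-response data (up to 46 uM) in H1299-neo cells. Cells were treated 24 h at 32C following overnight attachment at 37C; viability was read as cellular ATP.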
Each line names hits and unclear results; the compound was inactive in the other large screens. This is a sample that favours compounds with a hit; in the whole collection about 3.2% have one here. Unless noted, calls follow the shape of the dose curve; as a rule, active = well fitted curve in the direction sought with a large enough effect; inconclusive = small, poorly fitted or top-dose-only effect, or another doubt; inactive = no such curve, though single readings can be large; an effect the other way counts as inactive or inconclusive.

Cc1cc(OC(=O)c2cc(-c3ccc4c(c3)OCCO4)on2)ccc1Cl	p53null 39C kill 15.8µM
CCCCNC(=O)c1nn(-c2ccc(C)cc2)c(=O)c2c1c1ccccc1n2C	S16 F2sN tox 16µM
CCN(CC)S(=O)(=O)c1ccc(NC(=O)c2ccc3c(=O)n4c(nc3c2)CCCCC4)cc1	PMP22 txn inconclusive
CCN1CCC(N(Cc2ccc(F)cc2)C(=O)Nc2cccc(C(F)(F)F)c2)CC1	S16 F2sN tox inconclusive, PMP22 txn inconclusive, mTORC1 inh inconclusive
CN(C)c1ccc(Nc2nc3ccccc3n3nnnc23)cc1	S16 F2sN tox inconclusive, p53null 39C kill inconclusive, PMP22 txn 13.5µM
Cc1cc(C)c(NC(=O)C2CCN(c3nc4ccccc4n4cccc34)CC2)c(C)c1	p53null 39C kill inconclusive, mTORC1 inh 14.7µM
O=C(Nc1ccc(S(=O)(=O)N2CCCCC2c2cccnc2)cc1)c1ccc(Br)cc1 (stereo not given)	S16 F2sN tox inconclusive, PMP22 txn inconclusive, mTORC1 inh inconclusive
Cc1ccc2sc(-c3ccc(N)cc3)nc2c1	p53null 39C kill 1.58µM, p53null 32C tox 2µM
COc1c(Cl)cc(C(=O)Nc2cccc(-c3nc4ccccc4[nH]3)c2)cc1Cl	p53null 39C kill inconclusive, PMP22 txn inconclusive, p53null 32C tox inconclusive
CN1CCN(C(CNC(=O)C(=O)Nc2cccc(Cl)c2)c2ccc3c(c2)OCO3)CC1 (stereo not given)	S16 F2sN tox inconclusive, PMP22 txn inconclusive, mTORC1 inh 16µM
CCN(CC)CCNC(CC(=O)Nc1ccc(Cl)cc1Cl)C(=O)O (stereo not given)	none (no result: S16 F2sN tox, PMP22 txn, mTORC1 inh)
CCC1CN(C(=O)NCc2ccc(C)cc2)c2ccccc2O1 (stereo not given)	none
COC(=O)c1c(C)oc2ccc(N(C(=O)c3ccncc3)S(=O)(=O)c3ccc(Br)cc3)cc12	S16 F2sN tox inconclusive, p53null 39C kill inconclusive, PMP22 txn inconclusive, mTORC1 inh inconclusive
CCc1ccc(Sc2cc(C(=O)NC(C)CC)c3ccccc3n2)cc1 (stereo not given)	none
O=C(Cn1nc(C(F)(F)F)c2c1CCCC2)Nc1cccc(Cl)c1	S16 F2sN tox 20µM, p53null 39C kill inconclusive, PMP22 txn inconclusive
CCc1ccc(CN(Cc2cn[nH]c2-c2ccc(OC)cc2)C(=O)Nc2cc(Cl)ccc2OC)cc1	S16 F2sN tox inconclusive, PMP22 txn inconclusive
Cc1ccc(C)c(CN2C(=O)C(=O)c3ccccc32)c1	S16 F2sN tox inconclusive, PMP22 txn inconclusive, mTORC1 inh 2.9µM
Cc1ccc2nc(-c3ccccc3F)c(Nc3ccc(Cl)cc3)n2c1	p53null 39C kill 20µM
O=C(Cn1cnc2onc(-c3ccc(Cl)cc3)c2c1=O)Nc1ccc(F)cc1	PMP22 txn inconclusive
COc1ccc(NC(=O)C(=O)NCC(c2cccnc2)N2CCc3ccccc3C2)cc1 (stereo not given)	p53null 39C kill 20µM, p53null 32C tox 12.6µM
CC(C)Oc1ccc(Cn2c(=O)sc3ccccc32)cc1	none (no result: S16 F2sN tox, PMP22 txn, mTORC1 inh)
O=C(NCCc1ccccc1)c1ccc(CSc2nc3cccnc3n2Cc2ccc(F)cc2)cc1	none
Cc1cc(C)c(S(=O)(=O)NCCc2csc3nc(-c4ccc(Cl)cc4)nn23)c(C)c1	S16 F2sN tox inconclusive, p53null 39C kill 20µM, PMP22 txn inconclusive
CCC(C)NC(=O)c1ccc(-n2c(-c3ccccc3)cc3c2CCCC3)cc1 (stereo not given)	PMP22 txn inconclusive
COC(=O)c1ccccc1NC(=O)Nc1cccc(OCc2cc(=O)n3cccc(C)c3n2)c1	none
CCOc1ccc(S(=O)(=O)N(C(C)=O)c2ccc3oc(C)c(C(=O)OC)c3c2)cc1	S16 F2sN tox inconclusive, p53null 39C kill inconclusive, PMP22 txn 5.4µM, mTORC1 inh 6.6µM
COc1ccc(NC(=O)CC2C(=O)N(c3ccc(C)cc3)C(=O)N2C2CCCCC2)cc1 (stereo not given)	p53null 39C kill inconclusive
COc1cc2nc(Nc3ccc(C)c(C)c3)nc(N)c2cc1OC	S16 F2sN tox inconclusive, p53null 39C kill 32µM, PMP22 txn inconclusive, mTORC1 inh inconclusive, p53null 32C tox inconclusive
Cc1c(C(=O)Nc2ccc(C(=O)O)cc2)nnn1-c1ccccc1	p53null 39C kill inconclusive, p53null 32C tox 13µM
Cc1ccc2oc(-c3ccc(NC(=O)CCC(=O)O)cc3)nc2c1	p53null 39C kill inconclusive, p53null 32C tox 12.6µM
COc1ccc2oc(=O)c(C(=O)Nc3cccc(C(=O)O)c3)cc2c1	p53null 39C kill 7.9µM, p53null 32C tox 10µM
Cc1ccccc1OCCn1c(=N)n(C(C)C)c2ccccc21	S16 F2sN tox inconclusive, p53null 39C kill inconclusive, PMP22 txn inconclusive, mTORC1 inh 18µM
CCCCN(CC)CCCNC(=O)C1CCN(c2nc3ccc(CC)cc3s2)CC1	S16 F2sN tox inconclusive, p53null 39C kill 12.6µM, PMP22 txn inconclusive, mTORC1 inh 7.36µM, p53null 32C tox inconclusive
COc1cccc(-n2c(=O)c3c4c(sc3n(Cc3ccccc3C#N)c2=O)CCCC4)c1	none
COc1cc(NS(=O)(=O)c2ccc(NC(=O)c3ccc(OC)c(Br)c3)cc2)nc(OC)n1	none
Cn1c(=O)c2c(nc(SCC(=O)Nc3ccc(F)c(F)c3)n2Cc2ccccc2F)n(C)c1=O	none
CCCN1CCN(CCCNC(=O)c2ccc3c(c2)sc2nc(-c4ccc(OCC)cc4)cn23)CC1	S16 F2sN tox inconclusive, p53null 39C kill 25.1µM, PMP22 txn inconclusive, mTORC1 inh inconclusive, p53null 32C tox inconclusive
O=C(COC(=O)C(Cc1c[nH]c2ccccc12)NC(=O)c1ccc(Br)cc1)c1ccc(Cl)cc1 (stereo not given)	none
CCc1ccccc1NS(=O)(=O)c1ccc(-c2coc(C)n2)cc1	p53null 32C tox 7.08µM
Cc1ccccc1OCC(O)Cn1c(=N)n(CCN2CCCCC2)c2ccccc21 (stereo not given)	S16 F2sN tox inconclusive, p53null 39C kill 20µM, PMP22 txn inconclusive, mTORC1 inh 10µM
O=S(=O)(c1ccccc1)n1nc(-c2ccccc2)nc1NCc1ccc(Cl)cc1	none
Cc1ccc(NC2=C/C(=N\S(=O)(=O)c3cccs3)c3ccccc3C2=O)c(C)c1	p53null 39C kill 3.55µM, p53null 32C tox 3.55µM (no result: S16 F2sN tox, PMP22 txn, mTORC1 inh)
COc1ccc(OC)c(C(=O)CC2(O)C(=O)N(Cc3ccccc3C)c3ccccc32)c1 (stereo not given)	S16 F2sN tox inconclusive, p53null 39C kill inconclusive, mTORC1 inh inconclusive
Cc1ccsc1CCN1C(=O)N(c2ccccc2)C(=O)C1CC(=O)Nc1ccc(Cl)cc1 (stereo not given)	S16 F2sN tox 31.6µM, PMP22 txn inconclusive
Cc1cccc(OCc2nc3c4c(ncn3n2)-c2ccccc2CC42CCCC2)c1	none (no result: S16 F2sN tox, p53null 39C kill, PMP22 txn, mTORC1 inh)
CCOCCCNC(=O)c1ccc(-n2c(-c3ccccc3)cc3c2CCCCC3)cc1	none
Cc1oc(-c2cccc(Br)c2)nc1Cn1c(SCc2cccc(F)c2)nc2cccnc21	none
COc1ccc(C2=C(Nc3ccc(C)cc3C)c3ccccc3C2=O)cc1	none (no result: S16 F2sN tox, PMP22 txn)
CS(=O)(=O)Nc1ccc(-c2nc3ccccc3s2)cc1	p53null 39C kill 1.6µM, p53null 32C tox 4µM
COc1ccc(CNC(=O)c2cc3cc(OC)ccc3oc2=O)cc1	none
CN(Cc1ccccc1)c1ncnc2c1nc1n2CCCC1	none
Cc1ccc(NC(=O)Cn2cc(S(=O)(=O)c3ccccc3)c(=O)c3cc4c(cc32)OCO4)cc1	none

Compound activity from PubChem BioAssay.
